Shiga toxin inh = A qHTS for Small Molecule Inhibitors of Shiga Toxin. AID 2315, 2010. 290,000 compounds, 9.2% hits. inhibition, % at 38.7 µM. Vero cells, Shiga toxin protein synthesis inhibition reporter; in the data active = inhibition mostly above about 28%, no sharp cut-off; inactive = mostly below about 43%; also: 0% is about no effect
Pf growth 48h = Primary qHTS for delayed death inhibitors of the malarial parasite plastid, 48 hour incubation; Potency, µM (top dose mostly 28.7 µM), without a hit: at the highest dose activity change, negative = inhibition, most hits filed as inhibitors; 310,000 compounds, 5.9% hits; P. falciparum luciferase growth in erythrocytes, 48 h; also: potency is read from the fitted curve at half-maximal effect; % is scaled to controls: 0 for no effect and ±100 for the full control effect
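Compounds are pin-transferred into medium, infected erythrocytes (2% hematocrit, 0.1% parasitemia final) are added, and plates sit one parasite generation at 37 C in 5% CO2. Detection reagent is then added and luminescence measured.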
Pf growth 96h = Primary qHTS for delayed death inhibitors of the malarial parasite plastid, 96 hour incubation; P. falciparum luciferase reporter growth, 96 h; Potency, µM (doses to about 28.7 µM), for the others: at the highest dose activity change, negative = inhibition, actives largely listed as inhibitors; 320,000 compounds, 6.9% hits; also: potency is read from the fitted curve at half-maximal effect; % is scaled to controls: 0 for no effect and ±100 for the full control effect
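96 h incubation, 37 C, 5% CO2, of luciferase-reporter P. falciparum-infected RBCs (2% hematocrit, 0.05% parasitemia final) with test compounds; endpoint luminescence.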
LmPK inhibitor = qHTS Assay for Inhibitors of Leishmania Mexicana Pyruvate Kinase (LmPK) | Q27686 | purified LmPK, Kinase-Glo ATP luminescence, 1 h | 290,000 compounds, 0.37% hits | Potency, µM (series often up to 57.5 µM), for inactives: at the highest dose activity change, negative = inhibition, usual class: inhibitors; also: potency is read from the fitted curve at half-maximal effect; % is scaled to controls: 0 for no effect and ±100 for the full control effect
Target sequence (Q27686 whole entry, looked up): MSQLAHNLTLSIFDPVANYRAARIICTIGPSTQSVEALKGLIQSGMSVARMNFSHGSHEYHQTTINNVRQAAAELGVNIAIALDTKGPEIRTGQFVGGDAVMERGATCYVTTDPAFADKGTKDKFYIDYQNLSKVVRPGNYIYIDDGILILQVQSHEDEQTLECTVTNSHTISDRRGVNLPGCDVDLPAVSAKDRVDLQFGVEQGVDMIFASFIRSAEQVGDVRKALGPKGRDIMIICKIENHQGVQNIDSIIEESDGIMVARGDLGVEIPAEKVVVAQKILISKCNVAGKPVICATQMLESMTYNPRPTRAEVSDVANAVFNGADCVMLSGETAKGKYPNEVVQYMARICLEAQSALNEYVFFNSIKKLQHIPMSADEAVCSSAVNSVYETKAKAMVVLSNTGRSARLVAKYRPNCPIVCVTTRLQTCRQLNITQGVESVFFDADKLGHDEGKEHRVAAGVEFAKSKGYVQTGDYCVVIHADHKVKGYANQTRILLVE
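Purified LmPK (0.1 nM) with 0.5 mM PEP and 0.1 mM ADP in imidazole buffer pH 7.2 with MgCl2/KCl, 1 h at room temperature. ATP formed was read by luciferase luminescence and normalized to no-enzyme and uninhibited controls.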
Cycloheximide cs = Cycloheximide Counterscreen for Small Molecule Inhibitors of Shiga Toxin | 300,000 compounds, 12% hits | cell reporter, cycloheximide protein synthesis inhibition counterscreen | max response, %; in the data active = max response mostly above about 13%, no sharp cut-off; inactive = mostly below about 14%; also: read at 38.3 µM for the half of the compounds with a filed dose; 0% is about no effect
* hit, by the source's call; ? = inconclusive; . = no result shown; + = active, no number; [ ] = dose if it differs, or a comment. Compounds with a hit are over-represented: about 22% of the library has one in this group of screens. Unless noted, calls follow the shape of the dose curve; as a rule, active = well fitted inhibition curve with a large enough effect; inconclusive = small, poorly fitted or top-dose-only effect, or another doubt; inactive = no such curve, though single readings can be large or run the other way.

SMILES	Shiga toxin inh	Pf growth 48h	Pf growth 96h	LmPK inhibitor	Cycloheximide cs
O=C(/C=C/c1cccc(Br)c1)N1CCN(c2ccccn2)CC1	2.7	-16.1%	?	-12.6%	-3.8
Cc1cccc(-n2c(C)c(C)c3c(N)ncnc32)c1	19.2	?	-5.0%	3.7%	19.5*
COc1ccc(C(=O)NCC(=O)OCC(=O)Nc2ncc(Cl)cc2Cl)cc1[N+](=O)[O-]	.	-3.1%	?	.	.
C/C(=N/Nc1nc(-c2ccccc2)cc(-c2ccccc2)n1)c1ccc(N)cc1	11.1	?	?	-6.8%	12.2
O=C(Nc1ccccc1)/C(=C/c1ccc2c(c1)OCO2)NC(=O)c1ccco1	-3.1	-3.0%	-11.1%	2.5%	-1.1
COc1ccc(S(=O)(=O)N2CCCCC2)cc1NC(=O)c1ccc(N2CCCC2=O)cc1	.	9.28µM*	?	.	.
CCCc1nc2ccccc2c(=O)n1/N=C/c1c(C)[nH]n(-c2ccc(C)cc2)c1=O	11.5	-28.9%	3.7µM*	?	8.9
CC(C)C[C@H](NC(=O)c1ccc(NCc2cnc[nH]2)cc1-c1cccc2ccccc12)C(=O)O	-9.1	.	.	.	-7.3
CCCc1cc(C(=O)Nc2nnc(C)s2)cs1	128.4*	86.3%	2.6%	3.0%	33.3*
CCc1ccc(C(=O)C(C)OC(=O)c2nc3nc(C)cc(C)n3n2)cc1 (configuration not stated)	.	11.2%	1.1%	.	.
Cc1nnsc1S(=O)c1ccc(Cl)cc1 (configuration not stated)	-5.7	.	1.65µM*	-4.3%	-2.2
O=[N+]([O-])c1cc(/C=N/O)ccc1Oc1cccc(Cl)c1	0.5	2.6%	6.6%	-1.4%	17.2
CCc1cccc(C)c1NC(=S)N(CCOC)C(C)c1ccco1 (configuration not stated)	-2.9	?	10.3%	4.8%	6.9
COc1ccccc1NC(=O)N1CCN(C)CC1	0.6	19.0%	1.2%	2.7%	-3.5
O=C(c1cnc2ccc3ccccc3c2c1)c1cc(F)ccc1O	69.3*	3.7µM*	?	3.7%	46.1*
COC(=O)c1sc(N2C(=O)C(O)=C(C(=O)c3ccc(C)o3)C2c2ccc([N+](=O)[O-])cc2)nc1C (configuration not stated)	69.4*	139.8%	-2.3%	-19.7%	39.0*
CC(C)OCCCN1CN(S(=O)(=O)c2ccc(Cl)cc2)c2nc3ccccc3nc21	11.3	?	?	-2.0%	17.5*
Cc1cccc(CN2CCC(Oc3ccc(C(=O)N4CCCCC4)cc3)CC2)c1	5.3	?	9.28µM*	-6.3%	-1.2
CSc1ccccc1C(=O)C1CCCN(C(=O)c2ccc(N3CCOCC3)cc2)C1 (configuration not stated)	34.4*	-13.9%	10.4µM*	6.5%	16.5*
CCCc1nnc2n1N=C(c1ccc(-c3cc(Cl)ccc3Cl)o1)CS2	+	24.4%	1.5%	1.0%	21.3*
CO/C=C\C=C/c1nnn(-c2ccc(Cl)cc2)n1	70.4*	38.7%	30.9%	1.3%	41.3*
CC1CCN(C(=O)N2c3ccccc3Sc3ccccc32)CC1	-18.4	.	.	-0.6%	-7.5
COc1ccc(C(=O)Nc2ccc(C(=O)Nc3cccc(C)c3)cc2)cc1	-4.4	13.8%	18.6%	1.0%	-1.7
Cc1nc2c(c(=O)c3ccccc3n2C)c(=O)n1-c1ccc(F)cc1	-8.8	4.6%	?	-10.0%	4.6
Cc1csc(SCc2nnc(-c3ccccc3Br)o2)n1	77.6*	95.5%	-12.5%	1.7%	48.0*
SMILES	Shiga toxin inh	Pf growth 48h	Pf growth 96h	LmPK inhibitor	Cycloheximide cs
COc1ccc(C2C(C(=O)Nc3ccccc3OC)=C(C)Nc3ncnn32)cc1 (configuration not stated)	-8.1	.	-49.1%	7.1%	-5.4
Cc1cc(C)c(S(=O)(=O)NCC2CCC(C(=O)NCCCN3CCC(C)CC3)CC2)c(C)c1 (configuration not stated)	-8.2	9.28µM*	8.2%	1.0%	-1.3
Cc1c(NC(=O)COc2ccc(C(C)C)cc2)c(=O)n(-c2ccccc2)n1C	-21.2	12.8%	13.1µM*	-7.0%	0.7
CCC(=O)N1CCc2cc(S(=O)(=O)NCCC(=O)NCc3ccccc3Cl)ccc21	-1.3	1.6%	8.28µM*	-1.5%	-3.0
O=C(Nc1cccnc1)c1cc(-c2cc(Cl)ccc2O)n[nH]1	91.1*	?	0.738µM*	5.1%	38.9*
CCCc1cc(C(=O)Nc2cc(Br)ccc2O)no1	56.8*	5.22µM*	-17.4%	1.0%	21.7*
C[C@H](NC(=O)c1ccc(Cl)cc1)C(=O)NNC(=O)c1cccs1	.	-17.0%	4.6%	.	.
CC(=O)Oc1ccc(NC(=O)CSc2ccccc2)cc1	50.7	46.3%	?	3.2%	44.7*
